# Compound activity (PubChem BioAssay)
# The full list was thinned out, with hits kept by preference.
# SARS PLP yeast – SARS-CoV PLP inhibition in yeast | AID 485353 | S. cerevisiae expressing SARS-CoV PLpro, growth rescue | 0.19% of 330,000 active | Potency, µM (top dose mostly 32.9 µM), without a hit: at the highest dose activity, positive = growth rescue, hits mostly activators; calls by dose curve; also: potency is read from the fitted curve at half-maximal effect; 0% is about no effect; nearly all actives have a fitted effect of over 55% in size
# Shiga inhibitor – Shiga toxin inhibition | inhibition, % at 38.7 µM | Vero cells, Shiga toxin protein synthesis inhibition reporter | AID 2315 | 9.2% of 290,000 active; in the data active = inhibition mostly above about 28%, no sharp cut-off; inactive = mostly below about 43%; also: 0% is about no effect
# Tb PYK inh – inhibitors of Trypanosoma brucei pyruvate kinase; Q57TT1; TbPYK enzyme, Kinase-Glo Plus ATP luminescence, 45 min; Potency, µM (doses to about 76.8 µM), without a hit: at the top dose activity, negative = inhibition, hits mostly inhibitors; 0.12% of 410,000 active; AID 624173; also: potency is read from the fitted curve at half-maximal effect; % is scaled to controls: 0 for no effect and ±100 for the full control effect; nearly all actives have a fitted effect of over 50% in size
#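 Quantitative HTS: titrated library compounds versus trypanosomal pyruvate kinase in TEA buffer (pH 7.2) containing KCl, MgCl2, BSA and Tween-20. Reactions were initiated with ADP, 130 uM final. Kinase-Glo Plus luminescence was read after 45 min at RT.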
# Cycloheximide cs – counter-screen for Shiga toxin inhibitors: cycloheximide protein synthesis inhibition. cell reporter, cycloheximide protein synthesis inhibition counterscreen. max response, %. 12% of 300,000 active. AID 2314; in the data active = max response mostly above about 13%, no sharp cut-off; inactive = mostly below about 14%; also: read at 38.3 µM for the half of the compounds with a filed dose; 0% is about no effect
# NS1 function inh – influenza NS1 inhibition. 0.4% of 270,000 active. Potency, µM (highest dose often 46.1 µM), for inactives: at the top dose activity, positive = more growth; calls by dose curve; also: potency is read from the fitted curve at half-maximal effect; actives are rising curves; nearly all actives have a fitted effect of over 50% in size
#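 OD600 was taken as the measure of yeast growth restored by compound in an NS1-expressing S. cerevisiae strain. Cells had been washed out of glucose medium and diluted 1:100 into galactose -URA medium, pH 6.0.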
# LmPK inh – LmPK (Leishmania mexicana) enzyme inhibition | 0.37% of 290,000 active | Potency, µM (titrated, usually from 57.5 µM), for inactives: at the top dose activity change, negative = inhibition, hits mostly inhibitors | Q27686 | AID 1721 | purified LmPK, Kinase-Glo ATP luminescence, 1 h; also: potency is read from the fitted curve at half-maximal effect; % is scaled to controls: 0 for no effect and ±100 for the full control effect
# Target sequence (Q27686 whole entry, looked up): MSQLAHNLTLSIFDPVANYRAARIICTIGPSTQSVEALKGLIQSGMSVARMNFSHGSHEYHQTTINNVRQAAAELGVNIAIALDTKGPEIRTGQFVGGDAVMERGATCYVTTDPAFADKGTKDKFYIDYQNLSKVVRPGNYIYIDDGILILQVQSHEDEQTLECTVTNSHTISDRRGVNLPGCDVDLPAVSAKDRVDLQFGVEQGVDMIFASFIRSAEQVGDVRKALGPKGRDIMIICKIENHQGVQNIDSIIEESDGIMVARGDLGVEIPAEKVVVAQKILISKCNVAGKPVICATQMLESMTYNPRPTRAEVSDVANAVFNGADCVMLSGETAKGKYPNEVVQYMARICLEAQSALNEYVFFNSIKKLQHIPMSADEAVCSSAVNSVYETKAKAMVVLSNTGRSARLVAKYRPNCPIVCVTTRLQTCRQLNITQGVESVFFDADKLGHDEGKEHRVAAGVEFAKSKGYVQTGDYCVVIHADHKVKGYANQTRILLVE
#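 Pyruvate kinase activity monitored as ATP production (luciferase luminescence). Conditions: 0.1 nM enzyme, 0.5 mM PEP, 0.1 mM ADP, 1 h, RT; normalized against uninhibited and no-enzyme wells.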
# Starred values were filed as active, the others as inactive; ? = inconclusive; · = no result given; + = active, no number. Unless noted, calls follow the shape of the dose curve; as a rule, active = well fitted curve in the direction sought with a large enough effect; inconclusive = small, poorly fitted or top-dose-only effect, or another doubt; inactive = no such curve, though single readings can be large; an effect the other way counts as inactive or inconclusive.
SMILES,SARS PLP yeast,Shiga inhibitor,Tb PYK inh,Cycloheximide cs,NS1 function inh,LmPK inh
O=C(Nc1ccc(F)cc1)Nc1ccc2c(c1)CCC2,0%,68*,-1%,49*,-2%,1%
CCCOC(=O)c1ccc(NC(=O)c2cnccn2)cc1,-3%,51*,-4%,26*,-21%,-10%
CNc1nc(C)c(C(=O)OCc2ccccc2)s1,-9%,93*,-5%,29*,-55%,-1%
Cc1ccc(Cl)cc1NC(=O)CSc1ccc(C(=O)O)cn1,·,·,1%,·,·,·
COc1cc2c(cc1OC)-c1cc(Nc3ccccc3)nc(=O)n1CC2,0%,1,-5%,-4,-7%,0%
CCCOc1ccc(C(=O)Nc2cc(-c3nc4ccccc4[nH]3)ccc2C)cc1,·,·,12%,·,·,·
O=[N+]([O-])c1ccc(NC(=S)N2CCc3ccccc32)cc1,-5%,42*,-12%,29,-43%,-5%
CN1C(=O)C(=Cc2ccc(N3CCCCCC3)o2)C(=O)N(C)C1=S,-1%,-2,?,3,-1%,-17%
CCOC(=O)CSC1=NC(=O)/C(=C/c2ccc(OC)cc2)S1,-84%,61*,-14%,22*,-43%,-24%
Cc1ccc(S(=O)(=O)Nc2cccc(-c3ccc(N4CCCCCC4)nn3)c2)cc1,-10%,89*,2%,39*,-7%,10%
Cc1cc(C(=O)Nc2sc3c(c2C#N)CCC(C)C3)no1 (stereo not drawn),-1%,76*,-18%,36*,-6%,0%
O=C(C1CCN(Cc2ccc(OCc3ccccc3)cc2)CC1)N1CCCC1,-13%,38,25%,27*,-33%,-7%
N#CCC(=O)Nc1ccc(C(=O)OCC(=O)c2ccc3c(c2)OCCO3)cc1,-3%,68*,-14%,48*,·,-8%
CCN(c1ccc(NC(=O)c2ccc(N3CCCC3=O)cc2)cc1)C(C)C,3%,·,-11%,·,·,·
O=C(N/N=C\c1c(F)c(F)c(F)c(F)c1F)c1ccc(-c2ccccc2)cc1,-7%,-5,1%,5,9%,10%
CCCCNC(=O)c1ccccc1SCc1c(C)noc1C,-1%,2,-2%,-3,4%,-4%
Cc1cccc(NC(=O)CSc2ccc(-c3ccccn3)nn2)c1,·,·,-1%,·,·,·
COc1ccc(NC(=S)NNc2ccc([N+](=O)[O-])cc2S(=O)(=O)Nc2ccc(C)cc2C)cc1,12%,14,?,6,18%,-10%
COc1ccc(CCNc2cc(C)[nH]c(=O)c2)cc1OC,1%,-2,-4%,-2,12%,-25%
COc1ccc(OC)c(CNC(=O)C(C)n2c(C)c3cnn(-c4ccccc4)c(=O)c3c2C)c1 (stereo not drawn),·,·,3%,·,·,·
Cn1cccc1CN1CCC[C@]2(N[C@H](c3ccc(C(F)(F)F)cc3)[C@@H]3C(=O)N(Cc4ccccc4)C(=O)[C@@H]32)C1=O,·,·,3%,·,·,·
CC(=O)NC1=NC(=O)/C(=C/c2cc(C)n(-c3ccc(NC(C)=O)cc3)c2C)S1,-2%,43,-8%,33*,·,?
CN(C)c1ccc(CC(=O)c2nc3ccccc3s2)cc1,8%,44*,-12%,67*,3%,-4%
CC1=NN(C(=O)c2ccc(C)o2)C(O)(c2ccccc2)C1 (stereo not drawn),-20%,+,-4%,30*,-1%,-1%
CC(Nc1nc(-c2ccc3c(c2)NC(=O)CO3)cs1)c1ccccc1 (stereo not drawn),0%,41,-2%,18*,5%,1%
SMILES,SARS PLP yeast,Shiga inhibitor,Tb PYK inh,Cycloheximide cs,NS1 function inh,LmPK inh
[O-][n+]1onc2c1CCC(=N/O)/C2=N\Nc1ccccc1,2%,55,·,19*,9%,?
Cc1ccc2nc3ccc(N4CCCC4)nn3c(=O)c2c1,-8%,63,-10%,35*,-3%,-4%
COCCNC(C(=O)Nc1ccc(C)cc1[N+](=O)[O-])c1ccccc1 (stereo not drawn),-7%,38,-2%,28*,·,2%
CC(NC(=O)CN1C(=O)NC2(CCCCCC2)C1=O)c1ccccc1 (stereo not drawn),1%,·,?,·,·,·
COc1ccc(O)c(C(=O)c2cc(C(=O)NCCc3ccccc3)c(=O)n(CCc3ccccc3)c2)c1,24%,19,-9%,32*,?,0%
Cc1ccc(S(=O)(=O)N2CCCC2)cc1C(=O)N1CCN(Cc2ccccc2)CC1,2%,-6,-6%,-2,17%,6%
